PubChem BioAssay (NCI)
About 83,000 compounds went through this panel and 20% of them were active in at least one assay; those are over-represented in the sample as a whole.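 Single-concentration screen, 48 h exposure, 96-well plates. Endpoint: percent growth. Below 10 = active.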 A number with no mark means an inactive call. Active and inactive are the calls of the source.

Experiments:
Experiment in all cases: NCI-60 one-dose screen, 48 h (100 = growth as untreated, 0 = no growth, -100 = all killed)
Conditions in all cases: 10 µM
NCI-H23 lung = tested on: NCI-H23 lung
NCI-H226 lung = tested on: NCI-H226 lung
NCI-H322M lung = tested on: NCI-H322M lung
HOP-62 NSCLC = tested on: HOP-62 NSCLC
NCI-H460 lung = tested on: NCI-H460 lung
NCI-H522 lung = tested on: NCI-H522 lung
A549/ATCC NSCLC = tested on: A549/ATCC NSCLC
786-0 renal = tested on: 786-0 renal
COLO 205 colon = tested on: COLO 205 colon
DU-145 prostate = tested on: DU-145 prostate
K-562 leukemia = tested on: K-562 leukemia
MALME-3M melanoma = tested on: MALME-3M melanoma
MDA-MB-231 breast = tested on: MDA-MB-231 breast
RXF 393 renal = tested on: RXF 393 renal
SF-268 CNS = tested on: SF-268 CNS
SF-295 CNS = tested on: SF-295 CNS
SF-539 CNS = tested on: SF-539 CNS
UACC-257 melanoma = tested on: UACC-257 melanoma
M14 melanoma = tested on: M14 melanoma

Row | SMILES | growth (NCI-H23 lung) | growth (NCI-H226 lung) | growth (NCI-H322M lung) | growth (HOP-62 NSCLC) | growth (NCI-H460 lung) | growth (NCI-H522 lung) | growth (A549/ATCC NSCLC) | growth (786-0 renal) | growth (COLO 205 colon) | growth (DU-145 prostate) | growth (K-562 leukemia) | growth (MALME-3M melanoma) | growth (MDA-MB-231 breast) | growth (RXF 393 renal) | growth (SF-268 CNS) | growth (SF-295 CNS) | growth (SF-539 CNS) | growth (UACC-257 melanoma) | growth (M14 melanoma)
1 | N#CCc1ccc([N+](=O)[O-])cc1 | 98.5% | 98.2% | 99.1% | 90.7% | 102% | 101% | 96.6% | 106% | 105% | 113% | 114% | 148% | 100% | 113% | 106% | 95.3% | 101% | 74% | 101%
2 | O=c1[nH]cc(Cl)cc1O | 96.4% | 95.5% | 97.1% | 103% | 94.1% | 60.7% | 75.2% | 101% | 112% | 96.8% | 48% | 91.2% | 77.8% | 107% | 79% | 82.4% | 96% | 92.3% | 86.6%
3 | C=CC(O)CCC (centres undefined) | 106% | 115% | 103% | 110% | 104% | 99.6% | 91.5% | 105% | 119% | 112% | 104% | 106% | 106% | 121% | 107% | 91.1% | 102% | 90.3% | 106%
4 | O=C(O)C(Cc1ccccc1)C(=O)O | 95.1% | 95.5% | 105% | 118% | 101% | 106% | 103% | 99.4% | 110% | 113% | 108% | 115% | 104% | 104% | 110% | 98.1% | 102% | 108% | 104%
5 | N#CCCN(CCCN1CCOCC1)CN1C(=O)c2ccccc2C1=O | 102% | 97.9% | 90.8% | 105% | 111% | 92% | 105% | 111% | 109% | 109% | 91.6% | 87.6% | 113% | 98% | 115% | 98.6% | 110% | 107% | 125%
6 | CC1SC(N)=NC1=O (centres undefined) | 94.8% | 107% | 114% | 79.5% | 115% | 97.5% | 102% | 95.3% | 138% | 117% | 112% | 108% | 112% | 120% | 110% | 102% | 106% | 110% | 103%
7 | CC1(C(=O)O)NC(C(=O)O)Cc2c1[nH]c1ccccc21 (centres undefined) | 101% | 93.8% | 91.5% | 102% | 105% | 92.6% | 101% | 104% | 104% | 110% | 96.9% | 90.5% | 104% | 110% | 113% | 90.2% | 105% | 87.6% | 96.7%
8 | CC1=NN(c2ccccc2)C(=O)/C1=C\N1CC(=O)NC1=S | 98.1% | 98.4% | 108% | 99.5% | 98.6% | 81.7% | 100% | 104% | 106% | 106% | 104% |  | 98.3% | 108% | 101% | 104% | 109% | 90.6% | 103%
9 | O=C(N/N=C\c1cc(Br)cc(Br)c1O)N/N=C/c1cc(Br)cc(Br)c1O | 67.1% | 50.6% | 42.2% | 52.8% | 69.8% | 22.3% |  | 46.5% | 62.1% | 75.2% | 22.9% | 70.2% | 72% |  | 51.1% | 6.45% (active) | 35.5% |  | 55.2%
10 | COC(=O)Nc1nc2ccc(C(=O)c3ccc(F)cc3)cc2[nH]1 | 31.8% | 145% | 40.5% | 33.1% | 6% (active) | -52.1% (active) |  | 26.4% | -37.7% (active) | -31% (active) | -37% (active) | 57.5% | 26.5% | -41.2% (active) | 22.6% | -3.22% (active) | -21.8% (active) | -2.09% (active) | 15.6%
11 | O=C(O)c1cccc([N+](=O)[O-])c1O | 98.9% | 104% | 97.3% | 96% | 104% | 101% | 111% | 102% | 105% | 109% | 106% |  | 103% |  | 106% | 90.8% | 114% | 107% | 94.1%
12 | CC1=C(/C=C/C(C)=C/C=C/C(C)=C/CO)C(C)(C)CCC1 | 102% | 104% | 105% | 104% | 117% | 105% | 102% | 103% | 110% | 112% |  | 120% | 102% |  | 114% | 110% | 105% | 99.9% | 104%
13 | O=C1C=CC2=C3c4cc(O)c(O)cc4CC3(O)COC2=C1O (centres undefined) | 117% | 95.1% | 107% | 100% | 89.8% | 84.5% |  | 92.1% | 98.6% | 119% | 108% | 124% | 99.1% |  | 107% | 107% | 90% |  | 102%
14 | O=C1C=C(O)C(=O)C=C1O | 94.8% | 114% | 112% | 97.9% | 107% |  | 112% | 107% | 94.1% | 119% | 103% | 144% | 104% | 150% | 101% | 115% | 98.7% | 107% | 104%
15 | CC1(O)CCCCC1O (centres undefined) | 103% | 104% | 104% | 95.9% | 109% | 91.8% |  | 102% | 108% | 115% | 94.6% | 106% | 108% | 112% | 106% | 110% | 97% | 83.4% | 104%
16 | Nc1ccc(N=Nc2ccc(O)cc2)c(N)n1 | 91.2% | 75.8% | 97.4% | 99.7% | 84.1% | 47% | 69.2% | 65.3% | 109% | 79.3% | 39.2% | 72% | 73.7% | 91.6% | 73.1% |  | 66.5% | 97.9% | 70.9%
